Values joined by “and” are separate entries in the source; they are usually repeats but may differ in a detail not shown here. Equal values may be shown once. In all, about 290,000 compounds went through this assay and about 890 (0.31%) were called active. No stated cut-off is given here; in the data, active means inhibition mostly above about 52% (no sharp cut-off); inactive means mostly below about 76%. Many of the other results were omitted from the sample, so actives are more common in it than they were. Some structures have more than one record in an assay (separate samples or runs), and their calls can disagree.
Assay: cell-free HIV fusion peptide-binding blockers – biochemical, uHTS, fluorescence dequenching, primary screen (AID 1986)
Conditions: 30 min, stronger effect = higher value
[1] = measured here: repeat confirmation average inhibition, at 18.6 µM

Row | Structure (SMILES) | inhibition (at 20 µM) | inhibition [1] [%]
1 | O=C(CN1c2ccccc2S(=O)(=O)c2ccccc21)NCc1ccccc1 | -0.5% (inactive) | 
2 | Cc1ccc2c(C(=O)CN3CCCC(C)C3)c(C)[nH]c2c1 (centres undefined) | -0.5% (inactive) | 
3 | Cc1ccc(/C=N/N=C/c2ccc(C)cc2)cc1 | 0.6% (inactive) | 
4 | N#Cc1cc(C(=O)c2ccccc2O)cn(-c2nccs2)c1=O | 52.8% (active) | 99.4
5 | COc1ccc(-c2cc(CCCC(=O)N3CCN(c4ccc(OC)cc4)CC3)no2)cc1 | -1.3% (inactive) | 
6 | Cc1c(C(=O)NC(c2ccccn2)C(F)(F)F)oc2c(F)cccc12 (centres undefined) | 0.9% (inactive) | 
7 | CCOC(=O)c1cccc(NC(=O)CCn2nc(C)c(S(=O)(=O)N3CCCCC3)c2C)c1 | -0.9% (inactive) | 
8 | CCN1CCN(Cc2c(O)ccc3c2O/C(=C\C=C\c2ccccc2)C3=O)CC1 | 53.7% (active) | 
9 | O=C(NC(c1ccccc1)c1cc(Cl)c2cccnc2c1O)c1cccnc1 (centres undefined) | 0.8% (inactive) | 
10 | COc1ccc(/C=C(\C#N)c2nc3ccc(C)cc3[nH]2)cc1Oc1ccc(C(F)(F)F)cc1[N+](=O)[O-] | 10% (inactive) | 
11 | O=C(N/N=C/c1ccccc1C(=O)O)c1cc(-c2ccc3c4c(cccc24)CC3)n[nH]1 | 69.6% (active) | 
12 | Cc1nc(=O)c(-c2ccccc2)c(C)n1CCCCCC(=O)O | -2.3% (inactive) | 
13 | CC(C)(C)NC(=O)NC(=O)COC(=O)c1cccc(NS(=O)(=O)c2ccc(F)c(F)c2)c1 | 5.9% (inactive) | 
14 | COc1ccc(/C=C2\SC(c3ccc(C)cc3)=NC2=O)cc1OC | 97.6% (active) | 176
15 | O=C(O)c1ccc2c(c1)C1C=CCC1C(c1ccncc1)N2 (centres undefined) | 24.6% (inactive) | 
16 | Cn1cccc1/C=C1\SC(=S)N(NC(=O)c2ccccc2Cl)C1=O | 22.1% (inactive) | 
17 | CCN(CC)S(=O)(=O)c1ccc(C(=O)OCCN2C(=O)c3cccc4c(N5CCOCC5)ccc(c34)C2=O)cc1 | 150% (inactive) | 
18 | COc1cc(/C=C2/C(=N)N3N=C(C(C)C)SC3=NC2=O)ccc1OS(=O)(=O)c1ccccc1 | 22.3% (inactive) | 
19 | CCCCCCCCCCCCCCCCn1cc[n+](C)c1 | 137% (inactive) and 70.3% (active) | 
20 | COc1ccc(C)cc1NC(=O)c1ccccc1NS(=O)(=O)c1ccc(Cl)s1 | 60.5% (active) | 
21 | COC(=O)Nc1sc2c(c1C(N)=O)CCC(C)C2 (centres undefined) | 0.2% (inactive) | 

Row | Structure (SMILES) | inhibition (at 20 µM) | inhibition [1] [%]
22 | COc1ccc(-n2ncc(C(=O)NC3CC3)c2C2CCN(C(=O)OC(C)(C)C)CC2)cc1 | 1.2% (inactive) | 
23 | Cc1ccc(/C=C2\Oc3c(ccc(O)c3CN3CCN(C)CC3)C2=O)cc1 | 45.4% (inactive) | 
24 | COC(=O)C1=C(C)N(C)C(=O)NC1c1c(OC)ccc2ccccc12 (centres undefined) | -0.6% (inactive) | 
25 | O=C(COc1ccc(Br)cc1Cl)NC(=S)Nc1ccccn1 | -1.1% (inactive) | 
26 | Cn1nc(C(F)(F)F)cc1-c1ccc(/C=C(\C#N)C(=O)c2cccc(C(F)(F)F)c2)s1 | 55.2% (active) | 
27 | O=C(O)c1ccc2c3c(cccc13)C(=O)N(c1ccccc1)C2=O | 24.2% (inactive) | 
28 | CCc1nnc(NS(=O)(=O)c2ccc(NC(=S)NC(=O)/C=C/c3ccc([N+](=O)[O-])cc3)cc2)s1 | 25.6% (inactive) | 
29 | COc1cc(/C=C2\C(=N)N3N=CSC3=NC2=O)ccc1OS(=O)(=O)c1ccccc1 | 10% (inactive) | 
30 | COc1ccc(N2C(=O)c3cccc4c(N(C)CCO)ccc(c34)C2=O)cc1 | 150% (inactive) | 
31 | Cc1cc(Cc2ccc(N)c(C)c2)ccc1N | -1.4% (inactive) | 
32 | CC1=Nc2ccccc2/C1=C/c1sc(=S)n(-c2cccc(C(=O)O)c2)c1O | 112% (active) | 134
33 | COCCCN(C(=S)NC(=O)C(C)(C)C)c1c(N)n(Cc2ccccc2)c(=O)[nH]c1=O | -2.2% (inactive) | 
34 | CCOc1ccc(NC(=O)CSc2nc3ccsc3c(=O)n2CCC(=O)O)cc1 | 2.5% (inactive) | 
35 | CCOC(=O)c1c(CC(C)C)csc1/N=C/C1=C(O)CCCC1=O | 21.5% (inactive) | 
36 | Cc1ccc(CSc2nnc(SCC(=O)N/N=C/C=C/c3ccco3)s2)cc1 | 46.7% (inactive) | 
37 | COC(=O)c1ccc(N2NC(=O)/C(=C/c3ccc(-c4ccc(Cl)c(C(=O)O)c4)o3)C2=O)cc1 | 54.7% (active) | 
38 | COc1ccccc1CNC(=O)C1CC(c2ccccc2C(F)(F)F)=NO1 (centres undefined) | 0.6% (inactive) | 
39 | N#C/C(=N\Nc1ccc(S(=O)(=O)N2CCCCCC2)cc1)C(N)=S | 9.5% (inactive) | 
40 | CCCCCCn1ccc(=N)cc1 | -2% (inactive) | 
41 | N#Cc1c(N)sc(=S)c2c1CCN(Cc1ccccc1)C2 | 86.2% (active) | 
42 | CCC1=NN2C(=N)/C(=C/c3ccc(OS(=O)(=O)c4ccc(C)cc4)c(OC)c3)C(=O)N=C2S1 | 46.6% (inactive) | 

Row | Structure (SMILES) | inhibition (at 20 µM) | inhibition [1] [%]
43 | O=C1Nc2ccccc2Oc2cc([N+](=O)[O-])ccc21 | 13% (inactive) | 
44 | COc1cc(/C=C2\C(=O)ON=C2c2ccccc2)cc(Cl)c1O | 45.2% (inactive) | 
45 | Cc1c(NC(=O)c2ccc3c(c2)C(=O)N(Cc2ccco2)C3=O)cccc1C(=O)O | 6.1% (inactive) | 
46 | CC1=CSC2=NC(=O)/C(=C\c3cccn3-c3ccc([N+](=O)[O-])cc3)C(=N)N12 | 0.3% (inactive) | 
47 | O=C(COC(=O)c1ccc([N+](=O)[O-])s1)NC(c1ccccc1)c1ccccc1 | 0% (inactive) | 
48 | CCN1CCc2c(sc(NC(=S)NC(=O)c3ccccc3)c2C#N)C1 | 26.3% (inactive) | 
49 | CCC1(c2ccccc2)NC(=O)N(CC(=O)Nc2ccccc2N2CCCCC2)C1=O (centres undefined) | 2.6% (inactive) | 
50 | O=C(/C=C/c1ccccc1)Nc1ccc(Cl)cn1 | 1% (inactive) | 
51 | Cc1nnc(NC(=O)C23CC4CC(CC(C4)C2)C3)s1 | 2.2% (inactive) | 
52 | CC(=O)Nc1ccc(/C=N/Nc2ccc(C(=O)c3c(C)cc4ccccn34)cc2[N+](=O)[O-])cc1 | -5.5% (inactive) | 
53 | COc1ccccc1C(=O)NNC(=O)c1ccc2ccccc2c1 | 0.5% (inactive) | 
54 | CCOC(=O)C1Nc2ccc(C(=O)O)cc2C2C=CCC12 (centres undefined) | 38% (inactive) | 
55 | COc1cc(/C=C2\C(=O)NN(c3ccccc3)C2=O)cc([N+](=O)[O-])c1O | 32.8% (inactive) | 
56 | COc1cc(CNCc2ccccc2Cl)ccc1OCC(=O)NC1CCCCC1 | 0.7% (inactive) | 
57 | CC(C)CSC1=NSC2=NC(=O)/C(=C\c3coc4ccccc4c3=O)C(=N)N12 | 148% (inactive) | 
58 | COc1cccc(OC)c1OCCCOc1ccc([N+](=O)[O-])cc1Cl | 1.3% (inactive) | 
59 | Cc1ccc([N+](=O)[O-])cc1S(=O)(=O)Nc1ccc(C(=O)N(C)C)cc1 | -0.4% (inactive) | 
60 | CC(C)c1ccc2c(c1)c(SC(C)(C)C)c(CC(C)(C)C(=O)O)n2Cc1ccc(Cl)cc1 | 53.9% (active) | 
61 | O=C(CSc1nnc(-c2ccccc2F)o1)NC1CCCCC1 | -0.3% (inactive) | 
